The campaign covered roughly 5,500 compounds. About 2,000 (36%) were called active. About 18% were inconclusive and are not listed. Rule as the data show it: active = normalized growth mostly below about 0.91 (no sharp cut-off); inconclusive = no clear call, values can overlap the other calls; inactive = mostly above about 0.92. This is one part of the list.
Test: chemical genetic growth profiling, strain panel (AID 1159580);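 also: tested at 20 µM; growth read once vehicle control cultures reached saturation at 30 °C; 1 = growth at the plate median or of vehicle wells; lower values mean less growth of the strain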
Conditions: growth OD
[1] = S. cerevisiae deletion strains, locus YAL040C, strain CLN3, hits give low values
[2] = S. cerevisiae deletion strains, locus YCL061C, strain MRC1 (second series), hits give low values
[3] = S. cerevisiae deletion strains, locus YDR150W, strain NUM1, hits give low values
[4] = S. cerevisiae deletion strains, locus YER002W, strain NOP16, hits give low values
[5] = S. cerevisiae deletion strains, locus YGR078C, strain PAC10, hits give low values
[6] = S. cerevisiae deletion strains, locus YMR307W, strain GAS1, hits give low values
[7] = S. cerevisiae deletion strains, locus YNL175C, strain NOP13, hits give low values
[8] = S. cerevisiae deletion strains, locus YNL197C, strain WHI3, hits give low values
[9] = S. cerevisiae deletion strains, locus YNL224C, strain SQS1, hits give low values
[10] = S. cerevisiae deletion strains, locus YNL322C, strain KRE1, hits give low values
[11] = S. cerevisiae deletion strains, locus YOR083W, strain WHI5 (second series), hits give low values
[12] = S. cerevisiae deletion strains, locus YPL055C, strain LGE1, hits give low values
[13] = S. cerevisiae deletion strains, locus YGR229C, strain SMI1, hits give low values
[14] = S. cerevisiae deletion strains, locus YNL153C, strain GIM3, hits give low values

Measured: normalized growth

O=C(O)c1cc[c]([Hg][Cl])cc1
active: [1] 0.825 | [4] 0.757 | [5] 0.339 | [8] 0.731 | [11] 0.77
inactive: [2] 1.01 | [3] 1 | S. cerevisiae deletion strains, locus YDR363W, strain ESC2, hits give low values 0.943 | [6] 0.981 | S. cerevisiae deletion strains, locus YNL128W, strain TEP1, hits give low values 0.955 | [7] 0.918 | [9] 0.948 | [10] 1.01 | [12] 0.961

C(=C(c1ccccc1)c1ccccc1)N1CCC1
inactive: S. cerevisiae deletion strains, locus YAL013W, strain DEP1, hits give low values 1 | S. cerevisiae deletion strains, locus YBR229C, strain ROT2, hits give low values 0.993 | S. cerevisiae deletion strains, locus YDL101C, strain DUN1, hits give low values 0.96 | S. cerevisiae deletion strains, locus YDL134C, strain PPH21, hits give low values 1.01 | [3] 0.87 | S. cerevisiae deletion strains, locus YEL061C, strain CIN8, hits give low values 0.99 | [5] 0.997 | [13] 1 | S. cerevisiae deletion strains, locus YHR030C, strain SLT2, hits give low values 0.972 | S. cerevisiae deletion strains, locus YHR087W, strain rtc3, hits give low values 0.984 | S. cerevisiae deletion strains, locus YJL187C, strain SWE1, hits give low values 1 | S. cerevisiae deletion strains, locus YJR043C, strain POL32, hits give low values 1 | S. cerevisiae deletion strains, locus YJR075W, strain HOC1, hits give low values 0.984 | S. cerevisiae deletion strains, locus YLR039C, strain RIC1, hits give low values 1.01 | S. cerevisiae deletion strains, locus YLR058C, strain SHM2 (second series), hits give low values 0.998 | S. cerevisiae deletion strains, locus YLR085C, strain ARP6, hits give low values 0.998 | S. cerevisiae deletion strains, locus YLR262C, strain YPT6, hits give low values 1.02 | S. cerevisiae deletion strains, locus YML094W, strain GIM5, hits give low values 0.975 | S. cerevisiae deletion strains, locus YMR219W, strain ESC1, hits give low values 0.988 | S. cerevisiae deletion strains, locus YMR263W, strain SAP30, hits give low values 0.987 | [6] 1.02 | [14] 0.988 | S. cerevisiae deletion strains, locus YNL298W, strain CLA4 (second series), hits give low values 1 | [10] 0.991 | S. cerevisiae deletion strains, locus YNR030W, strain Alg12, hits give low values 1.03 | [12] 0.854 | S. cerevisiae deletion strains, locus YPL241C, strain CIN2, hits give low values 0.9 | S. cerevisiae deletion strains, locus YPR135W, strain CTF4, hits give low values 1.03 | S. cerevisiae strains, strain wild type, hits give low values 1.01

NC(=O)c1ccccc1
inactive: [1] 0.923 | [2] 1.01 | [4] 0.988 | [5] 0.997 | [13] 1.04 | [14] 1.01 | [7] 0.972 | [8] 0.979 | [9] 0.997 | [11] 0.952

From PubChem BioAssay AID1159580 (chemical genetic matrix, 2015)
